According to PubChem BioAssay AID1159580 (chemical genetic matrix, 2015):
Screen size: about 5,500 compounds; about 2,000 (36%) were called active. Not shown: some 18% with an inconclusive outcome. Cut-off read from the data, not from the text of the source: active = normalized growth mostly below about 0.91 (no sharp cut-off); inconclusive = no clear call, values can overlap the other calls; inactive = mostly above about 0.92. The list shows a part of the results.

Test: chemical genetic growth profiling, strain panel (AID 1159580);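 note: tested at 20 µM; growth read once vehicle control cultures reached saturation at 30 °C; 1 = growth at the plate median or of vehicle wells; lower values mean less growth of the strain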
Conditions: S. cerevisiae deletion strains, growth OD
[1] = locus YDL101C, strain DUN1, active compounds read low
[2] = locus YHR030C, strain SLT2, active compounds read low
[3] = locus YAR019C, strain CDC15, active compounds read low
[4] = locus YDL017W, strain CDC7, active compounds read low
[5] = locus YDL028C, strain MPS1, active compounds read low
[6] = locus YDL108W, strain KIN28, active compounds read low
[7] = locus YDL132W, strain cdc53, active compounds read low
[8] = locus YDL214C, strain PRR2, active compounds read low
[9] = locus YDR052C, strain DBF4, active compounds read low
[10] = locus YDR054C, strain cdc34, active compounds read low
[11] = locus YDR477W, strain SNF1, active compounds read low
[12] = locus YER123W, strain YCK3, active compounds read low
[13] = locus YER133W, strain GLC7, active compounds read low
[14] = locus YFL009W, strain cdc4, active compounds read low
[15] = locus YFL029C, strain CAK1, active compounds read low
[16] = locus YFR003C, strain YPI1, active compounds read low
[17] = locus YFR019W, strain FAB1, active compounds read low
[18] = locus YFR028C, strain CDC14, active compounds read low
[19] = locus YGR040W, strain KSS1, active compounds read low
[20] = locus YGR052W, strain FMP48, active compounds read low
[21] = locus YGR092W, strain DBF2, active compounds read low
[22] = locus YHR079C, strain IRE1, active compounds read low
[23] = locus YHR205W, strain SCH9, active compounds read low
[24] = locus YIL147C, strain SLN1, active compounds read low
[25] = locus YJL095W, strain BCK1, active compounds read low
[26] = locus YJR016C, strain ILV3, active compounds read low
[27] = locus YJR066W, strain TOR1, active compounds read low
[28] = locus YKL048C, strain ELM1, active compounds read low
[29] = locus YKL101W, strain HSL1, active compounds read low
[30] = locus YKL193C, strain SDS22, active compounds read low
[31] = locus YLR113W, strain HOG1, active compounds read low
[32] = locus YLR133W, strain CKI1, active compounds read low
[33] = locus YLR403W, strain SFP1, active compounds read low
[34] = locus YML070W, strain DAK1, active compounds read low
[35] = locus YMR001C, strain CDC5, active compounds read low
[36] = locus YMR205C, strain PFK2 (second series), active compounds read low
[37] = locus YMR277W, strain FCP1, active compounds read low
[38] = locus YNL006W, strain LST8, active compounds read low
[39] = locus YNL020C, strain ARK1, active compounds read low
[40] = locus YNL183C, strain NPR1, active compounds read low
[41] = locus YNL207W, strain RIO2, active compounds read low
[42] = locus YNL307C, strain MCK1 (second series), active compounds read low
[43] = locus YOL078W, strain AVO1, active compounds read low
[44] = locus YOL136C, strain PFK27, active compounds read low
[45] = locus YOR061W, strain CKA2, active compounds read low
[46] = locus YOR231W, strain MKK1, active compounds read low
[47] = locus YOR329C, strain SCD5, active compounds read low
[48] = locus YPL153C, strain RAD53, active compounds read low
[49] = locus YPL204W, strain HRR25, active compounds read low
[50] = locus YPL209C, strain IPL1, active compounds read low
[51] = locus YPL256C, strain CLN2, active compounds read low
[52] = locus YPR025C, strain CCL1, active compounds read low
[53] = locus YPR111W, strain DBF20, active compounds read low
[54] = strain NNK1, active compounds read low
[55] = strain TSCII, active compounds read low

Measured: normalized growth

Cc1ccc(NC(=S)C(C#N)C(=O)N2CCCC2)c(C)c1 (stereo not drawn)
inactive: locus YAL013W, strain DEP1, active compounds read low 1.01 | locus YBR229C, strain ROT2, active compounds read low 0.998 | [1] 1.01 | locus YDR150W, strain NUM1, active compounds read low 0.928 | locus YEL061C, strain CIN8, active compounds read low 1.02 | locus YGR078C, strain PAC10, active compounds read low 0.988 | locus YGR229C, strain SMI1, active compounds read low 1 | [2] 1.06 | locus YHR087W, strain rtc3, active compounds read low 1.01 | locus YJR043C, strain POL32, active compounds read low 1.01 | locus YJR075W, strain HOC1, active compounds read low 1.02 | locus YKL190W, strain CNB1, active compounds read low 1.01 | locus YLR039C, strain RIC1, active compounds read low 1.02 | locus YLR058C, strain SHM2 (second series), active compounds read low 0.995 | locus YLR085C, strain ARP6, active compounds read low 1.06 | locus YLR262C, strain YPT6, active compounds read low 1 | locus YML094W, strain GIM5, active compounds read low 1.03 | locus YMR219W, strain ESC1, active compounds read low 1 | locus YMR263W, strain SAP30, active compounds read low 0.922 | locus YMR307W, strain GAS1, active compounds read low 1.03 | locus YNL153C, strain GIM3, active compounds read low 0.98 | locus YNL298W, strain CLA4 (second series), active compounds read low 1.03 | locus YNL322C, strain KRE1, active compounds read low 0.988 | locus YNR030W, strain Alg12, active compounds read low 1.02 | locus YOL006C, strain TOP1, active compounds read low 1.04 | locus YPL055C, strain LGE1, active compounds read low 0.948 | locus YPL241C, strain CIN2, active compounds read low 1.02 | locus YPR135W, strain CTF4, active compounds read low 1.04

N#CC(C(=O)Nc1cccc(C(F)(F)F)c1)C(=S)Nc1ccccc1Cl (stereo not drawn)
active: [8] 0.296 | [11] 0.105 | [13] 0.143 | [19] 0.147 | [20] 0.396 | [31] 0.449 | [40] 0.191 | [51] 0.501 | [53] 0.784
inactive: [3] 0.992 | [4] 0.985 | [5] 1 | [6] 0.99 | [7] 0.976 | [9] 1 | [10] 0.98 | [12] 0.969 | [14] 0.989 | [15] 1 | [16] 0.997 | [17] 0.957 | [18] 0.977 | [21] 0.98 | [2] 0.957 | [22] 0.978 | [23] 0.975 | [24] 0.996 | [25] 0.914 | [26] 0.978 | [27] 0.78 | [28] 0.986 | [29] 0.994 | [30] 0.998 | [32] 0.984 | [33] 0.979 | [34] 0.966 | [35] 0.995 | [36] 0.991 | [37] 0.98 | [38] 0.991 | [39] 0.981 | [41] 0.996 | [42] 0.983 | [43] 0.992 | [44] 0.959 | [45] 0.97 | [46] 1.01 | [47] 0.997 | [48] 0.963 | [49] 0.963 | [50] 1 | [52] 0.993 | [54] 1.02 | [55] 0.996

CC(C)Sc1c(Cl)cccc1NC(=O)Nc1cccc(C(F)(F)F)c1
active: [2] 0.773
inactive: [3] 0.981 | locus YBL105C, strain PKC1, active compounds read low 0.977 | locus YBR135W, strain CKS1, active compounds read low 0.972 | locus YBR136W, strain MEC1, active compounds read low 0.978 | locus YBR160W, strain CDC28, active compounds read low 0.981 | [4] 0.984 | [5] 0.979 | [1] 0.98 | [6] 0.972 | [7] 0.975 | [8] 0.927 | [9] 0.979 | [10] 0.97 | locus YDR226W, strain ADK1, active compounds read low 0.965 | [11] 0.916 | [12] 0.888 | [13] 0.945 | [14] 0.99 | [15] 0.976 | [16] 0.974 | [17] 0.918 | [18] 0.974 | [19] 0.908 | [20] 1.04 | [21] 0.94 | [22] 0.953 | locus YHR082C, strain KSP1, active compounds read low 0.96 | [23] 0.891 | [24] 0.979 | [25] 0.887 | locus YJL128C, strain PBS2, active compounds read low 0.956 | locus YJL157C, strain FAR1, active compounds read low 0.946 | [26] 0.984 | locus YJR066W, strain TOR1 (second series), active compounds read low 0.943 | [27] 0.912 | [28] 0.946 | locus YKL067W, strain YNK1, active compounds read low 0.914 | [29] 0.937 | [30] 0.975 | locus YKL203C, strain TOR2, active compounds read low 0.947 | [31] 0.908 | [32] 0.922 | [33] 0.953 | [34] 0.929 | [35] 0.977 | [36] 0.936 | [37] 0.973 | [38] 0.98 | [39] 0.926 | locus YNL161W, strain CBK1, active compounds read low 0.983 | [40] 0.918 | [41] 0.982 | locus YNL222W, strain SSU72, active compounds read low 0.97 | [42] 0.876 | [43] 0.966 | [44] 0.93 | [45] 0.957 | locus YOR119C, strain RIO1, active compounds read low 0.995 | [46] 0.946 | [47] 0.98 | locus YPL031C, strain PHO85, active compounds read low 0.905 | [48] 0.911 | [49] 0.896 | [50] 0.976 | [51] 0.861 | [52] 0.979 | locus YPR106W, strain ISR1, active compounds read low 0.976 | [53] 0.974 | [54] 0.97 | [55] 0.992
